The test system of the experiment is P. falciparum stage V gametocytes. The arrangement: BacTiter-Glo ATP luminescence viability of purified stage V gametocytes in 384-well plates, per cent inhibition versus DMSO. The note with it: 48 h, 5 µM, inhibitor.

Read-outs that look alike come from different tables or passages of the source. Among all 13,000 compounds or so, about 3,200 (25%) showed an effect of 50% or more. The list shows a part of the results.

On to `Cc1cccc2[nH]c(-c3ccc(-c4cccc(CNCCCNS(C)(=O)=O)c4)cc3)nc12` [TCMDC-133082], for which the % Inhibition (in general, the drop in the measured response relative to a control, in per cent) is -3.877%.

In the case of `CC(=O)Nc1nc(C(=O)Nc2ccc(-c3ccc(-c4nc5c(C)cccc5[nH]4)cc3)cc2)cs1` [TCMDC-137125], the “% Inhibition” value is given as -51.44%.

Regarding `Nc1nc(N)c2c(ccc3c2ncn3Cc2ccccc2)n1` [TCMDC-137749], the “% Inhibition” value is listed as 33.84%.

In the case of `CC1(C)[C@H]2CC[C@@H](CNc3nc(NCCc4cnc[nH]4)nc(Nc4ccc(Oc5ccccc5)cc4)n3)[C@@H]1C2` [TCMDC-139744], the “% Inhibition” value is listed as -37.07%.

In the case of `N#Cc1cc(C(=O)c2cc(Br)ccc2O)cn(C2CCCCC2)c1=O` [TCMDC-123629], the “% Inhibition” value is on record as -45.84%.

Consider `CCCC(CNCc1cccc(OC(F)(F)C(F)F)c1)CNc1cc(=O)c2ccccc2[nH]1` (stereo not drawn) [TCMDC-139430], for which the “% Inhibition” value is given as -8.212%.

Turning to `CN(C)C(CNC(=O)c1cc(-c2ccncc2)c(-c2ccc(NC(=O)Nc3ccccc3)cc2)o1)c1ccccc1` (stereo not drawn) [TCMDC-135763], the “% Inhibition” value was determined as 0.5152%.

Turning to `NC(=O)c1cnc2ccc(-c3cncs3)cc2c1Nc1ccc(F)c(Cl)c1` [TCMDC-138566], the “% Inhibition” value is 50.74%.

As for `COc1ccc(C(c2ccc(N(C)C)cc2)c2ccc(N(C)C)cc2)cc1` [TCMDC-125652], the “% Inhibition” value was found to be 48.26%.

For the compound `COc1ccc(-c2nnc(Sc3ccc(C#N)c([N+](=O)[O-])c3)n2CC(C)C)cc1` [TCMDC-135584], the “% Inhibition” value was 36.77%.

With `COc1ccc2ncc(F)c([C@@H](O)CN3CCC(NCc4cc5c(cn4)OCCO5)CC3)c2c1` [TCMDC-135379], the “% Inhibition” value is listed as 9.097%.

Take `COc1ccc(CN2CCCN(Cc3ccc(C(=O)Nc4ccc(Cl)cc4)cc3)CC2)cc1` [TCMDC-136409]: the “% Inhibition” value is given as 0.3374%.

As for `Cc1nc(NCc2ccccc2)cc(Nc2cc(NCc3ccccc3)nc(C)n2)n1` [TCMDC-137298], the “% Inhibition” value worked out at 0.4033%.

Take `C=CCc1c(C(=O)NCC23CC4CC(CC(C4)C2)C3)[nH]c2ccccc2c1=O` [TCMDC-136371]: the “% Inhibition” value stood at -9.366%.

In the case of `Cc1ccc(-c2nnc3c4ccccc4c(C)nn23)cc1S(=O)(=O)N1CCN(CCO)CC1` [TCMDC-124482], the “% Inhibition” value was 63.32%.

Turning to `Cc1ccc(-c2nc3cc(NC(=O)c4ccc([N+](=O)[O-])o4)ccc3o2)cc1Cl` [TCMDC-123657], the “% Inhibition” value is given as 94.01%.

`Cc1ccc2nc(-c3cc(-c4cccc(CCN5CCOCC5)c4)cnc3N)[nH]c2c1` [TCMDC-133136]: the “% Inhibition” value is listed as -33.78%.

In the case of `FC(F)(F)c1ccc(Nc2nnnc3ccccc23)cc1` [TCMDC-125603], the “% Inhibition” value is 38.58%.

Regarding `c1ccc2oc(-c3cc4ccncc4cc3OC3CCNCC3)cc2c1` [TCMDC-134160], the “% Inhibition” value was 92.38%.

`CCN(CC)CCN(Cc1ccc(-c2ccc(C(F)(F)F)cc2)cc1)C(=O)Cn1c(CCc2ccccc2F)nc(=O)c2ccccc21` [TCMDC-141012]: the “% Inhibition” value is listed as 52.86%.

In the case of `COc1ccc2ncc(C#N)c(CCN3C4CCC3CC(NCc3ccc5c(n3)NC(=O)CS5)C4)c2c1` (stereo not drawn) [TCMDC-135180], the “% Inhibition” value was 37.34%.

Regarding `O=C1COC2(CN1CC1CCN(Cc3ccc(O)c(Cl)c3)C1)c1ccccc1-c1ccccc12` (stereo not drawn) [TCMDC-136343], the “% Inhibition” value is recorded as -1.738%.

Turning to `COc1ccccc1/C=C/C(=O)N(C)C1CCN(CCCCCNC(=O)/C=C/c2ccc(Cl)c(Cl)c2)C1` (stereo not drawn) [TCMDC-139996], the “% Inhibition” value came out at 13.3%.

As for `COC(=O)CCCCCOc1cc(Cc2cnc(N)nc2N)cc(OC)c1OC` [TCMDC-137678], the “% Inhibition” value is reported as -5.017%.

With `CS(=O)(=O)Nc1cccc(-c2cnc3[nH]cc(-c4ccc(C(=O)O)c(F)c4)c3c2)c1` [TCMDC-136221], the “% Inhibition” value stood at 80.96%.

Consider `CCN(CC)CCN(Cc1ccc(-c2ccc(C(F)(F)F)cc2)cc1)C(=O)Cn1cc(CCCCc2cccc(F)c2F)c(=O)c2ccccc21` [TCMDC-141340], for which the “% Inhibition” value is reported as 60.46%.

`O=C(Nc1cc(C(F)(F)F)ccc1N1CCOCC1)C(Cl)(Cl)Cl` [TCMDC-123707]: the “% Inhibition” value is recorded as 15.78%.

In the case of `COc1ccc2nccc([C@@H](O)CN3CCC(NCc4cc5c(Cl)cc(Cl)cc5[nH]4)CC3)c2c1` [TCMDC-140649], the “% Inhibition” value is listed as 102.2%.

Regarding `FC(F)(F)c1cccc2c(NN=Cc3ccccc3)ccnc12` [TCMDC-142025], the “% Inhibition” value was 48.45%.

Consider `CCCCOc1ccc(N2C(N)=NC(N)=NC2(C)C)cc1` [TCMDC-124279], for which the “% Inhibition” value was -11.62%.

For the compound `Cc1cc(NC(=O)NCCN2CCC(NC(=O)c3ccc(Cl)cc3)CC2)c2ccccc2n1` [TCMDC-136171], the “% Inhibition” value is -56.82%.

`CCn1c(C)c(C)c2cc(C(=O)Nc3ccon3)ccc21` [TCMDC-124915]: the “% Inhibition” value is listed as 28.52%.

Regarding `CCOc1ccc(C(Cc2ccccc2)NC(=O)c2cccnc2)cc1OCC` (stereo not drawn) [TCMDC-124519], the “% Inhibition” value was 50.66%.

On to `COc1ccc2c(NN=Cc3cccnc3)ccnc2c1` [TCMDC-142029], for which the “% Inhibition” value was determined as 1.197%.

For the compound `O=C(Nc1ccc(Cn2ncc(N3CCCNCC3)c(Cl)c2=O)cc1)Nc1ccc(-c2ccccc2)cc1` [TCMDC-141928], the “% Inhibition” value (% Inhibition) is -32.1%.

Take `Cc1cc(O)c(CN(C)Cc2ccc3c(c2)OCO3)cc1C(C)C` [TCMDC-124881]: the “% Inhibition” value is 27%.

`O=C(NC1CCCCN(Cc2ccccc2O)C1)c1cc(F)cc(F)c1` (stereo not drawn) [TCMDC-141742]: the “% Inhibition” value was 24.3%.

Regarding `Cc1cccc2nc(-c3ccc(-c4ccc(CNCc5cnn(-c6ccccc6)n5)cc4)cc3)[nH]c12.O=C(O)C(F)(F)F` [TCMDC-132974], the “% Inhibition” value was 25.92%.

`CSCCCN1CCC(O)(c2ccc3oc(C(=O)Nc4ccc5sc(C)nc5c4)cc3c2)CC1` [TCMDC-124646]: the “% Inhibition” value turned out to be 11.7%.

`COc1cc2c(cc1OC)CN(CCc1ccc(NC(=O)c3cc4cc(OC(F)(F)F)ccc4[nH]3)cc1)CC2` [TCMDC-138250]: the “% Inhibition” value was 36.42%.

Regarding `O=C(Nc1ccc(-c2nc3ccccc3[nH]2)cc1)c1ccc(N2CCOCC2)c([N+](=O)[O-])c1` [TCMDC-124372], the “% Inhibition” value amounted to -1.163%.

For `Cc1ccc(C)c2sc(N(CCCn3ccnc3)C(=O)C=Cc3cccs3)nc12` [TCMDC-124923], the “% Inhibition” value is given as 12.01%.

These data come from PMC4552634, “A New Set of Chemical Starting Points with Plasmodium falciparum Transmission-Blocking Potential for Antimalarial Drug Discovery” (PLoS ONE, 2015).
